Assay [1] in a line: optical density shifts of acrAB sulA E. coli – strain DRC41, OD650, 48 h, E. coli filamentation inducer project, primary screen (AID 1152).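 Further: E. coli MC1000 strain DRC41 lacking acrAB efflux pump and sulA.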 As to conditions: higher = more signal, called active from +8 up or from −8 down.
A short description of assay [2]: probe aLefty1 binding on compound microarray – biochemical, small-molecule microarray, 635/667 nm fluorescence, primary screen (AID 1153).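 Further: score merges spot fluorescence with signal-to-noise ratio from the scanned slide images.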 Conditions: higher = more signal.
Assay [3] in a line: plasmodial surface anion channel blockers, osmotic lysis – cell-based, P. falciparum Indochina, OD700, 1 h, primary screen (AID 1154). Conditions: P. falciparum Indochina infected RBC osmotic lysis, higher = more signal, called active from +8 up or from −8 down.
The nature of assay [4]: plasmodial surface anion channel blockers, osmotic lysis – cell-based, P. falciparum Indochina, OD700, 2 h, primary screen (AID 1155).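 Further: lysis reports solute entry through the parasite surface anion channel PSAC.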 As to conditions: P. falciparum Indochina infected erythrocytes, higher = more signal, called active from +8 up or from −8 down.
Assay [5] in a line: changes in parasitized red cell lysis, either direction – P. falciparum Indochina, OD700, 3 h, PSAC antagonist project, primary screen (AID 1156). Conditions: P. falciparum-infected erythrocytes, osmotic lysis, higher = more signal, called active from +8 up or from −8 down.
Assay [6] can be described thus: plasmodial surface anion channel blockers, osmotic lysis – cell-based, P. falciparum Indochina, OD700, 18 h, primary screen (AID 1157). As to conditions: P. falciparum Indochina infected erythrocytes, osmotic lysis OD700, 18 h; higher = more signal, called active from +8 up or from −8 down.
Assay [7] in a line: S6 kinase pathway phospho-S6 level changes – cell-based, A549, cytoblot, luminescence, serum-stimulated, primary screen (AID 1158).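 Further: serum-stimulated A549 lung adenocarcinoma cells; signal is phosphorylated S6 detected by cytoblot immunostaining with HRP secondary.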 Conditions: 5 h, higher = more signal.
In assay [8] the target is NADPH oxidase 2 (Homo sapiens) (UniProt P04839). Briefly: compounds shifting NOX2 Amplex Red fluorescence – cell-based, HEK293-NOX2, PMA-stimulated, NOX inhibitor project, primary screen (AID 1159). Further: test concentration not given here. As to conditions: 45 min, higher = more signal, called active from +8 up or from −8 down.
Assay [9] deals with NADPH oxidase 4 (Homo sapiens) (UniProt Q9NPH5). The experiment in a line: compounds shifting NOX4 Amplex Red fluorescence – cell-based, HEK293-NOX4, tetracycline-induced, NOX inhibitor project, primary screen (AID 1160). As to conditions: HEK293-NOX4, Amplex Red H2O2 fluorescence, 45 min; higher = more signal, called active from +8 up or from −8 down.
Assay [10] deals with NADPH oxidase 5 (Homo sapiens) (UniProt Q96PH1). The experiment in a line: compounds shifting NOX5 Amplex Red fluorescence – cell-based, HEK293-NOX5, NOX inhibitor project, primary screen (AID 1161). As to conditions: HEK293-NOX5, ionomycin, 45 min, higher = more signal.

Structures are written as SMILES. Calls of active or inactive are those of the source.

Chain of NADPH oxidase 5 (Homo sapiens) (Q96PH1 whole entry, looked up): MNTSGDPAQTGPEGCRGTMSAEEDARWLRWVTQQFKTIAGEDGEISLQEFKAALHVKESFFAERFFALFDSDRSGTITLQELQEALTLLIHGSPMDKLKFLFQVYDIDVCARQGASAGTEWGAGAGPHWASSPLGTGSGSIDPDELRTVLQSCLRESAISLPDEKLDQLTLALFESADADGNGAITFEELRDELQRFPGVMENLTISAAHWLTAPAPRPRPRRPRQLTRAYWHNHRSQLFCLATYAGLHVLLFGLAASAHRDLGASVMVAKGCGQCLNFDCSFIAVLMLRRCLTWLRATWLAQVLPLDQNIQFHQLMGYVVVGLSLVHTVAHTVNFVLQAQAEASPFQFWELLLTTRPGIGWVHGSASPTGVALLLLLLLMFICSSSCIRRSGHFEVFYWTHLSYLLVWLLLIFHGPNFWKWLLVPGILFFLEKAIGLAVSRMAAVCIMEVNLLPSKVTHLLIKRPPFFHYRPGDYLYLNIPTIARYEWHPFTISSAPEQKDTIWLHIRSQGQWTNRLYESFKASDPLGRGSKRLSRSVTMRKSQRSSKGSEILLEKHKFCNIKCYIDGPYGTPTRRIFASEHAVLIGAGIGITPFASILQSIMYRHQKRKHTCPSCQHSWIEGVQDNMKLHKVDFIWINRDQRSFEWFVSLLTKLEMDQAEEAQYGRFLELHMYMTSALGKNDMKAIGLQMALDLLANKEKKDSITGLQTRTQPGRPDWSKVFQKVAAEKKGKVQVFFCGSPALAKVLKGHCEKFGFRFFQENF
Chain of NADPH oxidase 2 (Homo sapiens) (P04839 whole entry, looked up): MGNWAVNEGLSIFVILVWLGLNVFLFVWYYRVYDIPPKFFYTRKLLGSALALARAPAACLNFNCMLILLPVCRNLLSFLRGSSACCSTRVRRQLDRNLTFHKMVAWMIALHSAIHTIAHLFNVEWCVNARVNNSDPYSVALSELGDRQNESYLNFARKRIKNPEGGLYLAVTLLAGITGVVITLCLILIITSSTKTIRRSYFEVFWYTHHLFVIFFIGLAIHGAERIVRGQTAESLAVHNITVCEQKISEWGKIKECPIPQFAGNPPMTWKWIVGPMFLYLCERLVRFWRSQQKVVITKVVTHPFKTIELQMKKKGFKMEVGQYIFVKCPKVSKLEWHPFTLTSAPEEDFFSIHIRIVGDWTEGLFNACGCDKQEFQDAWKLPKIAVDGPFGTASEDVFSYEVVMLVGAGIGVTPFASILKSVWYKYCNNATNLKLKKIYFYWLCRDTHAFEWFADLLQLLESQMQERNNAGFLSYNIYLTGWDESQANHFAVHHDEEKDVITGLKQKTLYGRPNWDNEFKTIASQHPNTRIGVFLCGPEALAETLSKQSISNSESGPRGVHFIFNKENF
Chain of NADPH oxidase 4 (Homo sapiens) (Q9NPH5 whole entry, looked up): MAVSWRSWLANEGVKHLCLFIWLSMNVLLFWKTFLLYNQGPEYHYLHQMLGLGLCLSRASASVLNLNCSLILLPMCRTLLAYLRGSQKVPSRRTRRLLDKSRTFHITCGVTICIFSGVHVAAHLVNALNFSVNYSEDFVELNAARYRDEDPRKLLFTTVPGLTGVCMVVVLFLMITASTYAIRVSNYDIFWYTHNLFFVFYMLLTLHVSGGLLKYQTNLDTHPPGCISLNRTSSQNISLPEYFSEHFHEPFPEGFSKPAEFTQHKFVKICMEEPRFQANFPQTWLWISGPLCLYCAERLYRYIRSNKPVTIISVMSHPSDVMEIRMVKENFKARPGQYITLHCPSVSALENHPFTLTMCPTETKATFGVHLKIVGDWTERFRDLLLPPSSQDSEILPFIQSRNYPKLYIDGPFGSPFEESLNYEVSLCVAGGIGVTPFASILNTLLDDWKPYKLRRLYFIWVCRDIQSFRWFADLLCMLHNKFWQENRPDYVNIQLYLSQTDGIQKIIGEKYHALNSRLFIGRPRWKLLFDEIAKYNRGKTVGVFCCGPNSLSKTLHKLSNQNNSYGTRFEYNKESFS

Turning to `CN(C)CCCNC(=O)[C@@H]1c2ccccc2C(=O)N(C2CCCCC2)[C@H]1c1ccc(CO)cc1`, the z-score in assay [1] is 0.196 (inactive); in [3], 1.1 (inactive); in assay [4], -0.541 (inactive); in [5] it was 1.67 (inactive); in assay [6] it was 0.253 (inactive); in [7], 0.189. Besides, the figures for the z-score in assay [8], in [9] and in assay [10] were 0.2 (inactive), 0.197 (inactive) and -0.301, respectively. Further, in assay [2], the composite z-score came out at 0.2.

Take `C=CCNC(=O)[C@H]1[C@@H]2C(=O)O[C@@H](c3ccccc3)[C@@H](c3ccccc3)N2[C@@H](c2ccc(OCCO)cc2)[C@]12C(=O)N(C(=O)OCCOC)c1ccc(C#Cc3ccc(OC)cc3)cc12`: the z-score in assay [1] is 2.2 (inactive); in assay [3], 3.4 (inactive); in [4], 1.31 (inactive); in [5], -0.0152 (inactive); in assay [6], 0.121 (inactive); in assay [7], 2.44. For the same compound, the z-score was 1.19 (inactive) in [8], 0.615 (inactive) in assay [9] and -0.0482 in assay [10]. The compound also gave a composite z-score in assay [2] of 0.323.

Consider `O=C1NC(=O)C2C1C=CC(C(O)c1ccccn1)N2Nc1ccc(Cl)cc1Cl` (stereo not given), for which the z-score in assay [1] is -0.889 (inactive); in assay [3] it was 0.625 (inactive); in [4], 0.435 (inactive); in assay [5] it was -0.343 (inactive); in [6], 0.949 (inactive); in assay [7], -0.881. Further, the figures for the z-score in assay [8], in assay [9] and in assay [10] were -1.39 (inactive), -4.83 (inactive) and -3.38, respectively. The same compound yielded a composite z-score in assay [2] of 0.121.

On to `COc1ccc([Si](C)(C)[C@@H]2[C@@H](CC(=O)N3Cc4ccccc4C[C@H]3CO)O[C@]3(C(=O)N(c4ccccc4)c4ccccc43)[C@H]2C)cc1`, for which the z-score was 0.162 (inactive) in [1]; 6.47 (inactive) in [3]; 1.76 (inactive) in assay [4]; 0.168 (inactive) in assay [5]; 1.65 (inactive) in [6]; 0.947 in assay [7]. The values for the z-score in assay [8], in [9] and in assay [10] were 0.651 (inactive), 0.71 (inactive) and 0.544, respectively. Besides, the composite z-score in [2] was found to be 0.855.

For the compound `C=CCC(OC(C)=O)[C@@H]1[C@@H](N(Cc2cccc3ccccc23)C(=O)c2ccc(-c3ccccc3)cc2)c2cc(OCCCO)ccc2N1C(=O)c1ccc(-c2ccccc2)cc1` (stereo not given in full), the z-score is -0.883 (inactive) in assay [1]; 0.311 (inactive) in assay [3]; -1.06 (inactive) in assay [4]; -0.942 (inactive) in assay [5]; -0.454 (inactive) in [6]; -0.0997 in assay [7]. For the same compound, the values for the z-score in assay [8], in assay [9] and in assay [10] were 0.582 (inactive), 0.688 (inactive) and 0.296, respectively. This compound also showed a composite z-score in assay [2] of -0.06.

For `C=CCOC(=O)[C@H]1[C@@H]2C(=O)O[C@@H](c3ccccc3)[C@@H](c3ccccc3)N2[C@@H](c2ccc(OCCOC(=O)[C@H]3C[C@H]4C(=O)N[C@@H](CCCCNC(C)=O)C(=O)N4[C@H]3c3cccc(OCCO)c3)cc2)[C@]12C(=O)Nc1ccc(I)cc12`, the z-score was 0.831 (inactive) in assay [1]; 1.81 (inactive) in assay [3]; -0.285 (inactive) in assay [4]; 1.31 (inactive) in assay [5]; -1.61 (inactive) in assay [6]; 0.112 in [7]. Besides, the z-score in [8] is -0.224 (inactive); in [9], 0.68 (inactive); in assay [10], -0.174. For the same compound, in [2], the composite z-score was -0.625.

With `O=C1C[C@@](C(=O)NCc2ccccc2)(c2ccc([N+](=O)[O-])cc2)[C@@H](c2ccc(CO)cc2I)N1CC12CC3CC(CC(C3)C1)C2`, the z-score in [1] was 0.832 (inactive); in assay [3], 8.97 (active); in assay [4] it was 1.41 (inactive); in assay [5], 2.53 (inactive); in assay [6] it was 0.301 (inactive); in [7], 2.5. In addition, the z-score in assay [8] was -1.38 (inactive); in [9], -4.29 (inactive); in assay [10] it was -3.82. Moreover, in assay [2], the composite z-score was -0.641.

As to `C=CCN1C(=O)[C@@]2(O[C@@H](CCO)[C@H]([Si](C)(C)c3ccc(OC)cc3)[C@H]2C)c2cc(N3CCOC3=O)ccc21`, the z-score in assay [1] is 0.232 (inactive); in assay [3] it was 24.6 (active); in [4], 12.6 (active); in [5], 0.28 (inactive); in assay [6] it was 2.21 (inactive); in [7], 0.309. The figures for the z-score in assay [8], in assay [9] and in assay [10] were -2.41 (inactive), 1.35 (inactive) and -1.52, respectively. This compound also showed a composite z-score in [2] of -0.152.

Consider `COc1cc(NN2C(C(O)c3ccccc3)C=CC3C(=O)N(C)C(=O)C32)cc(OC)c1OC` (stereo not given), for which the z-score in assay [1] was -1.05 (inactive); in assay [3], 0.758 (inactive); in assay [4], 0.34 (inactive); in assay [5] it was 1.21 (inactive); in assay [6], -0.447 (inactive); in [7] it was 1.44. Further, the z-score in assay [8] was -3.07 (inactive); in [9] it was -5.77 (inactive); in assay [10], -6.19. For the same compound, the composite z-score in assay [2] amounted to 0.0455.

As for `O=C1N[C@@H](Cc2ccccc2)C(=O)N2[C@@H]1C[C@@H](C(=O)O)[C@H]2c1ccc(O)cc1`, the z-score in assay [1] was 1.13 (inactive); in assay [3], 6.71 (inactive); in assay [4], 1.04 (inactive); in assay [5] it was -2.73 (inactive); in [6], 0.595 (inactive); in assay [7], -0.0505. Besides, the z-score in assay [8] was -6.08 (inactive); in assay [9], -4.88 (inactive); in assay [10], -2.63. Also, in assay [2], the composite z-score is 0.47.

In the case of `COCCOC(=O)N1C(=O)[C@@]2(c3cc(C#CCNC(N)=O)ccc31)[C@H](c1ccc(OCCO)cc1)N1[C@H](c3ccccc3)[C@H](c3ccccc3)OC(=O)[C@H]1[C@@H]2C(N)=O`, the z-score in assay [1] was 0.336 (inactive); in [3], 4.37 (inactive); in assay [4] it was 1.02 (inactive); in [5] it was -0.383 (inactive); in assay [6], 0.0173 (inactive); in assay [7], -0.412. The z-score in [8] was 1.84 (inactive); in assay [9], 1.34 (inactive); in [10], 0.646. This compound also showed a composite z-score in assay [2] of -0.346.

Source of the values: PubChem BioAssay.
